# Experimental data taken from PubChem BioAssay (EPA / NIEHS).
# Inconclusive results are not listed. Calls of active or inactive are those of the source. How the source made its calls, unless noted: active means hit-call score of the fitted dose curve at least 0.9, where 1 is the maximum; inconclusive means response in the unintended direction; inactive means score below 0.9.
# What was measured:
# [1] = tested on: Thyroperoxidase (TPO), gene 54314; experiment: CCTE_Simmons_AUR_rTPO: CCTE's Amplex UltraRed Assay for Thyroperoxidase (TPO) Inhibition, Simmons Lab (AID 2283662);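 on AC50: potency for loss of signal meaning inhibition of peroxidase activity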
# How it was run: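 Cell-free peroxidase activity assay using rat thyroid gland microsomes with excess H2O2 (300 uM) and 25 uM Amplex UltraRed. Compounds tested from 5 nM to 87.5 uM; fluorescence measured after 30 min at 37C, analysed relative to DMSO baseline.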
# [2] = target: Luciferin 4-monooxygenase (Photinus pyralis) (UniProt P08659); experiment: CCTE_Simmons_QuantiLum_inhib_2: CCTE's Firefly Luciferase Inhibition Assay, Simmons Lab (AID 2283767);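 on AC50: potency for inhibitors that lower luciferase luminescence relative to DMSO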
# How it was run: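 Recombinant firefly luciferase (5 ng/well, 200 mM potassium phosphate with 1 mg/ml BSA) was exposed to 8 concentrations from 5 nM to 87.5 uM (final, 0.5% DMSO) for 30 min at 37C in the dark. Loss of luminescence versus DMSO was read after injecting D-luciferin/ATP-analogue reagent.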
# [3] = CEETOX_H295R_MTT_cell_viability: Viability Assessment in the CeeTox HT-H295R MTT Assay (AID 2283718; active means hit-call score of the fitted dose curve at least 0.9, where 1 is the maximum; inactive means score below 0.9;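 on AC50: curve fitted both ways so AC50 may mark viability loss or gain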)
# How it was run: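 H295R cells prestimulated 48 h with 10 uM forskolin, then exposed 48 h to test chemical (0.1% DMSO final). Viability by MTT (0.5 mg/ml, 4 h, 37 C), absorbance 570/650 nm; percent change versus DMSO, bidirectional fit.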
# [4] = Tanguay_ZF_120hpf_NC_legacy: (Legacy) Oregon State University Tanguay Lab 120 Hour Post-fertilization zebrafish Assay for Notochord and Tail Malformation (AID 2283656)
# How it was run: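 Dechorionated 5D zebrafish, 1/well from 6 hpf; static exposure to 120 hpf, 28C, sealed, dark; final DMSO 0.64% v/v. NC scored binary (present/absent); dead embryos not scored. Fit vs DMSO baseline, gain direction.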
# [5] = Tanguay_ZF_120hpf_TR_legacy: (Legacy) Oregon State University Tanguay Lab 120 Hour Post-fertilization zebrafish Assay for Touch Response (AID 2283667)
# How it was run: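 Tropical 5D wild-type zebrafish embryos were exposed statically in sealed, foil-covered plates at 28C until 120 hpf, with 0.64% (vol/vol) final DMSO. Touch response was scored as present or absent; embryos that died were not scored.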
# [6] = STM_H9_OrnithineISnorm_perc: Stemina devTOX quickPredict H9 human embryonic stem cell (hESC)-based Assay for Ornithine (ORN) Metabolite Biomarker, Normalized (AID 2283712; active means hit-call score of the fitted dose curve at least 0.9, where 1 is the maximum; inactive means score below 0.9;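 further: ornithine released into spent medium during last day measured by mass spectrometry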)
# How it was run: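 Undifferentiated pluripotent H9 hESCs were exposed to compound for 72h, with media and compound replaced every 24h. Ornithine in final 24-h conditioned media was measured by UPLC-HRMS, normalized to 13C-labeled spike-in standard and to median 0.1% DMSO control.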
# [7] = STM_H9_CystineISnorm_perc: Stemina devTOX quickPredict H9 human embryonic stem cell (hESC)-based Assay for Cystine (CYSS) Metabolite Biomarker, Normalized (AID 2283713; active means hit-call score of the fitted dose curve at least 0.9, where 1 is the maximum; inactive means score below 0.9)
# How it was run: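 Undifferentiated H9 hESCs were exposed to compound for 72h, with medium and compound replaced every 24h. Final-24h conditioned medium was deproteinized and analyzed by UPLC-HRMS. Cystine EIC area was normalized to spiked C13 standard and 0.1% DMSO median.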
# [8] = STM_H9_OrnCyssISnorm_ratio: Stemina devTOX quickPredict H9 human embryonic stem cell (hESC)-based Assay for Ornithine (ORN):Cystine (CYSS) Ratio (AID 2283714)
# How it was run: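 Undifferentiated H9 hESCs were exposed to compound for 72h with media and chemical replaced every 24h. Final 24-h conditioned media were deproteinized and analysed by UPLC-HRMS. ORN and CYSS peak areas were normalized to C13 internal standards and the ratio taken versus 0.1% DMSO.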
# [9] = Tanguay_ZF_120hpf_ActivityScore_legacy: (Legacy) Oregon State University Tanguay Lab 120 Hour Post-fertilization zebrafish Assay Score for Activity (AID 2283742)
# How it was run: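 Tropical 5D wild-type zebrafish embryos, dechorionated with pronase at 4 hpf, were exposed singly from 6 hpf to 120 hpf statically at 28C in 0.64% DMSO. Malformations and mortality were scored as binary by brightfield, with the activity score combining 18 morphology components.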
# [10] = target: zebrafish Estrogen Receptor (ESR1), esr1 (gene 259252) (UniProt P57717); experiment: ATG_zfER1_XSP1: Attagene TRANS-FACTORIAL Multi-Species (XSP1) HepG2 Assay for zebrafish Estrogen Receptor (ESR1) (AID 2283772)
# How it was run: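 Trans-activation readout: transfected zebrafish ER-Gal4 drives a UAS reporter in human HepG2 liver cells. After 24 h compound exposure (medium containing 3 nM 6-alpha-fluorotestosterone), induced reporter transcripts were quantified by RT-PCR with capillary electrophoresis, relative to DMSO.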
# Luciferin 4-monooxygenase (Photinus pyralis), sequence (P08659 whole entry, looked up): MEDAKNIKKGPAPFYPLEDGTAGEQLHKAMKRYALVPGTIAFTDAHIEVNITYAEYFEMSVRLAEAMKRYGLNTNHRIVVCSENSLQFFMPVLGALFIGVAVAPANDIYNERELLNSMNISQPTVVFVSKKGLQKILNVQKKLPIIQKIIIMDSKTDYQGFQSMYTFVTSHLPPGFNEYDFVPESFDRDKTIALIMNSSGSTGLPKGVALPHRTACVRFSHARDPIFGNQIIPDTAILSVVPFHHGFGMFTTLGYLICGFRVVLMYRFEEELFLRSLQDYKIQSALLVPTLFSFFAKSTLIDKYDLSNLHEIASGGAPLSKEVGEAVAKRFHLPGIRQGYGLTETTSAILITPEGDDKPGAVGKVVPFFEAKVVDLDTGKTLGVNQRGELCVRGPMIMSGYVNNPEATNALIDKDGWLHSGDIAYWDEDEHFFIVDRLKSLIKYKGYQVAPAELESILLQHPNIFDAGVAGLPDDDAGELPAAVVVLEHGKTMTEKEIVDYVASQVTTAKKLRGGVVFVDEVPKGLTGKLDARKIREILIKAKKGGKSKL
# zebrafish Estrogen Receptor (ESR1), esr1 (gene 259252), sequence (P57717 whole entry, looked up, the tested form may be a part): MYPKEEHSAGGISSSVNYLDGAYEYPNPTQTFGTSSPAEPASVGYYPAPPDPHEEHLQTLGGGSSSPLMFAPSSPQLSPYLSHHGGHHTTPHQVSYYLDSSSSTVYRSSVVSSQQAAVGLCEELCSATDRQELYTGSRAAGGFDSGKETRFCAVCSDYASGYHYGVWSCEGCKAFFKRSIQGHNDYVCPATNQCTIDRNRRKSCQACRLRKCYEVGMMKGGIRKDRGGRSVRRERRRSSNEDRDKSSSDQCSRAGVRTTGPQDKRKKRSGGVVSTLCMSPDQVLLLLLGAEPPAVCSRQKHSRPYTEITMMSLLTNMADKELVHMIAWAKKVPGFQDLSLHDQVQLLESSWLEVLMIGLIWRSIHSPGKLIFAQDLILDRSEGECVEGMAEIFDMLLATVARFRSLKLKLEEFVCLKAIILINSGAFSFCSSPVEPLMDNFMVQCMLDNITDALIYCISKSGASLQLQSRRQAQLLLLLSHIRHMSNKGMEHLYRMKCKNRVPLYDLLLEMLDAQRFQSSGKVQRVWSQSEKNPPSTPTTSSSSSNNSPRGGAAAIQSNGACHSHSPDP
smiles,measurement,setting,value
O=C(O)c1ccc(O)cc1,AC50,[1],35.3 µM (active)
same,outcome,[2],inactive
C=C1CC[C@H](O)C/C1=C/C=C1\CCC[C@]2(C)[C@@H]([C@H](C)/C=C/[C@H](C)C(C)C)CC[C@@H]12,AC50,[1],41.3 µM (active)
same,AC50,[3],83.4 µM (active)
same,outcome,[2],inactive
CCCCCCCCCCCCCCN(CCO)CCO,AC50,[1],44.8 µM (active)
CCOc1ccccc1O,AC50,[1],19.1 µM (active)
same,outcome,[2],inactive
CS(=O)(=O)OCCCCOS(C)(=O)=O,AC50,[4],47.1 µM (active)
same,AC50,[1],30.6 µM (active)
same,outcome,[5],inactive
same,AC50,[6],36.3 µM (active)
same,AC50,[7],5.25 µM (active)
same,AC50,[8],31.2 µM (active)
same,outcome,[9],inactive
same,outcome,[2],inactive
O=C(Nc1ccc2c(O)c(N=Nc3ccc(N=Nc4ccc(S(=O)(=O)O)cc4)cc3)c(S(=O)(=O)O)cc2c1)c1ccccc1,AC50,[1],32.7 µM (active)
same,outcome,[3],inactive
same,AC50,[2],20.7 µM (active)
Cc1ccc(S(=O)(=O)Oc2ccc(N=Nc3ccc(-c4ccc(N=Nc5c(O)ccc6cc(S(=O)(=O)O)cc(S(=O)(=O)O)c56)c(C)c4)cc3C)cc2)cc1,AC50,[1],18.2 µM (active)
same,AC50,[2],17.4 µM (active)
CCc1ccc(O)cc1,outcome,[1],inactive
same,outcome,[2],inactive
CSCCC=O,AC50,[1],43.8 µM (active)
same,outcome,[2],inactive
CN(C)c1cccc(O)c1,AC50,[1],1.34 µM (active)
same,AC50,[2],40.6 µM (active)
C=CC(C)(O)CCC=C(C)C (stereo not given),outcome,[8],inactive
O=C1c2ccccc2C(=O)c2c(O)ccc(O)c21,AC50,[8],10 µM (active)
CCCCC(CC)COC(=O)c1ccc(O)cc1 (stereo not given),outcome,[10],inactive
